Data on nine molecules can be found in PubChem BioAssay (Tox21).

Values joined by “and” are separate entries in the source; they are usually repeats but may differ in a detail not shown here. Identical values can stand only once. A number with no mark means an inactive call. Records with an inconclusive call do not appear. Active and inactive are the calls of the source. Unless noted, calls come from the whole dose curve; as a rule, active = well fitted curve in the direction sought with a large enough effect in the repeat runs; inconclusive = weak or mixed curves; inactive = no such curve, though single readings can be large; an effect the other way counts as inactive or inconclusive.

A short description of assay [1]: qHTS assay to identify small molecule agonists of the constitutive androstane receptor (CAR) signaling pathway - cell viability counter screen (AID 1224836). Note: nearly all actives have a fitted effect of over 45% in size. In a few lines:
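Fluorescence from CellTiter-Fluor indicates live cells after 23 h exposure. The human hepatoma line expresses hCAR and a CYP2B6-2.2kb reporter. Incubation medium contains 0.75 uM PK11195 (final).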

Assay [2] can be described thus: qHTS assay to identify small molecule antagonists of the constitutive androstane receptor (CAR) signaling pathway - cell viability counter screen (AID 1224837). Note: nearly all actives have a fitted effect of over 45% in size. A digest of the protocol: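 Cells are seeded, rested 4 hr at 37 C/5% CO2, dosed with compound (15-point series) and 50 nM CITCO, incubated a further 23 hr, and then CellTiter-Fluor reagent is added before fluorescence is read. The line is HepG2 with stable hCAR and CYP2B6-2.2kb.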
(In general: In qHTS, concentration-response curves come from the screen itself.)

In assay [3] the target is Nuclear receptor subfamily 1 group I member 3 (Homo sapiens) (UniProt Q14994). The assay is described as follows: qHTS assay to identify small molecule antagonists of the constitutive androstane receptor (CAR) signaling pathway (AID 1224838).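 Note: HepG2 cells stably expressing hCAR with CYP2B6 luciferase reporter stimulated by CITCO; nearly all actives have a fitted effect of over 40% in size.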 A digest of the protocol:
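Luminescence from a CYP2B6-2.2kb promoter reporter in hCAR-expressing HepG2 cells reflects CAR signaling. Cells received compounds at 15 concentrations and 50 nM CITCO (final), then incubated 24 h at 37 C/5% CO2.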

Assay [4] shares this target. The assay is described as follows: qHTS assay to identify small molecule agonists of the constitutive androstane receptor (CAR) signaling pathway (AID 1224839).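 Note: HepG2 cells stably carrying human CAR and a CYP2B6 luciferase reporter; nearly all actives have a fitted effect of over 15% in size.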 A digest of the protocol:
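Stable hCAR/CYP2B6-2.2kb HepG2 line in DMEM with 10% FBS; compounds (15 concentrations) and 0.75 uM PK11195 final, 24 h at 37 C/5% CO2, then ONE-Glo luminescence after 30 min.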

Assay [5] in a line: qHTS assay to identify small molecule antagonists of the estrogen related receptor signaling pathway with the pleiotropic PPARgamma coactivator (PGC) from Tox21 10K library (AID 1224841; call rule not given here; note: actives are mostly falling curves and most rising ones were filed inactive; nearly all actives have a fitted effect of over 50% in size; note: potency is the fitted concentration of half-maximal effect). In a few lines: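 Cells stably carrying the PGC/ERR reporter, seeded at 2,000 per well, received pin-transferred compounds 6 h post-plating. Exposure lasted 18 h at 37 C. Signal: One-Glo luminescence.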

Assay [6] in a line: qHTS assay to identify small molecule agonists of the estrogen related receptor signaling pathway with the pleiotropic PPARgamma coactivator (PGC) from Tox21 10K library (AID 1224842). Note: nearly all actives have a fitted effect of over 15% in size. In a few lines:
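PGC/ERR reporter cell line, 2,000 cells per well, incubated 6 h at 37 C before 23 nL compound in DMSO was added. After 18 h at 37 C, One-Glo luminescence read following 30 min at room temperature.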

For assay [7], the target named is Thyrotropin receptor (Homo sapiens) (UniProt P16473). Briefly: qHTS assay to identify small molecule agonists of the thyroid stimulating hormone receptor (TSHR) signaling pathway (AID 1224843; calls by dose curve; note: nearly all actives have a fitted effect of over 45% in size). A digest of the protocol:
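Agonist-mode screen: TSHR HEK293 cells received test chemicals for half an hour at room temperature, then HTRF cAMP detection reagents for one hour prior to fluorescence measurement. Each chemical ran as a 15-concentration series, triplicated.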

Assay [8] can be described thus: qHTS assay to identify small molecule agonists of H2AX (AID 1224845; active = well fitted activation curve with a large enough effect in the signal ratio in the repeat runs, not every such curve was filed as active; the % refers to the signal ratio). In a few lines: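 Wild-type CHO-K1 cells, plated overnight, exposed 3hr at 37C to 15 concentrations (0.76% DMSO final). Lysed, then HTRF anti-pH2AX (S139) cryptate and anti-H2AX-d2 antibodies, 24 hr room temperature; 665/620 nm emission read.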
The nature of assay [9]: qHTS assay to identify small molecule agonists of the hypoxia (HIF-1) signaling pathway (AID 1224846; active = well fitted activation curve with a large enough effect in the signal ratio in the repeat runs, not every such curve was filed as active; the % refers to the signal ratio). In a few lines: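 Agonist mode reporter screen. ME-180 cells stably expressing bla under HRE control received test compounds in DMSO for 17 hrs (37C, 5% CO2), and beta-lactamase activity was then detected with the CCF4-AM FRET substrate.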
A short description of assay [10]: qHTS assay to identify small molecule agonists of H2AX - cell viability counter screen (AID 1224847; calls by dose curve; note: top concentration of the series differs between compounds; nearly all actives have a fitted effect of over 30% in size). In a few lines:
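Viability of CHO-K1 (wild type) cells after 3 hr compound exposure was measured by CellTiter-Glo luminescence.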

Assay [11] is described as follows: qHTS assay to identify small molecule antagonists of the estrogen related receptor (ERR) signaling pathway from Tox21 library (AID 1224848). Note: nearly all actives have a fitted effect of over 50% in size. Note: potency is the fitted concentration of half-maximal effect. In a few lines: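 Quantitative high-throughput format: ERR reporter cells (2,000/well) pre-incubated 6 h, treated 18 h at 37 C with compounds in DMSO alongside positive and negative controls, then read by ONE-Glo luminescence.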

Assay [12] in a line: qHTS assay to identify small molecule agonists of the estrogen related receptor (ERR) signaling pathway from Tox21 library (AID 1224849; calls by dose curve; note: nearly all actives have a fitted effect of over 15% in size). The settings on record: ERR reporter cell line, ONE-Glo luciferase, 18 h. A digest of the protocol: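 Quantitative HTS in agonist format: NTP ERR cell line, compounds transferred in DMSO after 6 h plating, 18 h incubation at 37 C, ONE-Glo luminescence endpoint.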

Assay [13] can be described thus: qHTS RealTime-Glo MT Cell Viability Assay in HepG2 cells - 24 hour (AID 1224867). Note: nearly all actives have a fitted effect of over 50% in size. Note: potency is the fitted concentration of half-maximal effect. A digest of the protocol: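 HepG2 cells were seeded at 600 cells/well together with NanoLuc luciferase and a cell-permeant prosubstrate, preincubated 5 h at 37 C/5% CO2, then pin-dosed with compounds in DMSO. Nonlytic luminescence from viable cells was read at each time point.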
Assay [14] can be described thus: qHTS RealTime-Glo MT Cell Viability Assay in HEK293 cells - 32 hour (AID 1224868). Note: nearly all actives have a fitted effect of over 50% in size. Note: potency is the fitted concentration of half-maximal effect. A digest of the protocol: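 HEK293 cells were seeded at 600 cells/well together with NanoLuc luciferase and cell-permeant prosubstrate, preincubated 5 h at 37 C/5% CO2, then given compound in DMSO by pintool. Luminescence from viable-cell prosubstrate reduction was read repeatedly over 40 h.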

Assay [15] can be described thus: A CellTox Green Cytotoxicity Assay to monitor cytotoxicity in HEK293 cells - 0 hour (AID 1224869). Note: nearly all actives have a fitted effect of over 50% in size. In a few lines:
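Dead-cell fluorescence measured kinetically: asymmetric cyanine dye, HEK293, 600 cells/well, 5 h settle, 23 nL cpd/DMSO, 37 C, reads 0–40 h every 8 h.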

Assay [16] deals with Luciferin 4-monooxygenase (Photinus pyralis) (UniProt P08659). Briefly: qHTS assay to identify small molecule inhibitors of firefly luciferase (AID 1224835). Note: nearly all actives have a fitted effect of over 25% in size. Note: potency is the fitted concentration of half-maximal effect. A digest of the protocol:
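Biochemical qHTS: compounds run as interplate titrations against purified firefly enzyme, with D-luciferin and ATP each at its KM concentration. Light output recorded by CCD imaging.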

The nature of assay [17]: qHTS assay to identify small molecule antagonists of the estrogen related receptor signaling pathway with the pleiotropic PPARgamma coactivator (PGC) from Tox21 10K library - cell viability counter screen (AID 1224840; active = well fitted cell-killing curve with a large enough effect in the repeat runs, not every such curve was filed as active; note: nearly all actives have a fitted effect of over 40% in size; note: potency is the fitted concentration of half-maximal effect). A digest of the protocol:
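Cell viability is measured by CellTiter-Fluor fluorescence in PGC/ERR cells that receive compounds after a 6-hour attachment period and are then incubated 17.5 hours at 37 C.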

The nature of assay [18]: qHTS assay to identify small molecule agonists of the hypoxia (HIF-1) signaling pathway - cell viability counter screen (AID 1224844; calls by dose curve; note: nearly all actives have a fitted effect of over 50% in size). A digest of the protocol:
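Viability counter screen: HRE-bla ME-180 cells plated 5 hrs before compound addition, treated 17 hrs at 37C and 5% CO2, then CellTiter-Glo added after the FRET reporter read; luminescence after 30 min.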

The nature of assay [19]: qHTS RealTime-Glo MT Cell Viability Assay in HepG2 cells - 40 hour (AID 1224870). Note: nearly all actives have a fitted effect of over 50% in size. Note: potency is the fitted concentration of half-maximal effect. In a few lines: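 HepG2 cells (600/well) mixed with RealTime-Glo MT reagent, settled 5 h at 37 C/5% CO2 before compound addition. Nonlytic NanoLuc luminescence from viable-cell prosubstrate reduction read repeatedly during 40 h treatment at 37 C.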
% is set by controls: 0 for no effect and ±100 for the full control effect.

Thyrotropin receptor (Homo sapiens), sequence (P16473 whole entry, looked up): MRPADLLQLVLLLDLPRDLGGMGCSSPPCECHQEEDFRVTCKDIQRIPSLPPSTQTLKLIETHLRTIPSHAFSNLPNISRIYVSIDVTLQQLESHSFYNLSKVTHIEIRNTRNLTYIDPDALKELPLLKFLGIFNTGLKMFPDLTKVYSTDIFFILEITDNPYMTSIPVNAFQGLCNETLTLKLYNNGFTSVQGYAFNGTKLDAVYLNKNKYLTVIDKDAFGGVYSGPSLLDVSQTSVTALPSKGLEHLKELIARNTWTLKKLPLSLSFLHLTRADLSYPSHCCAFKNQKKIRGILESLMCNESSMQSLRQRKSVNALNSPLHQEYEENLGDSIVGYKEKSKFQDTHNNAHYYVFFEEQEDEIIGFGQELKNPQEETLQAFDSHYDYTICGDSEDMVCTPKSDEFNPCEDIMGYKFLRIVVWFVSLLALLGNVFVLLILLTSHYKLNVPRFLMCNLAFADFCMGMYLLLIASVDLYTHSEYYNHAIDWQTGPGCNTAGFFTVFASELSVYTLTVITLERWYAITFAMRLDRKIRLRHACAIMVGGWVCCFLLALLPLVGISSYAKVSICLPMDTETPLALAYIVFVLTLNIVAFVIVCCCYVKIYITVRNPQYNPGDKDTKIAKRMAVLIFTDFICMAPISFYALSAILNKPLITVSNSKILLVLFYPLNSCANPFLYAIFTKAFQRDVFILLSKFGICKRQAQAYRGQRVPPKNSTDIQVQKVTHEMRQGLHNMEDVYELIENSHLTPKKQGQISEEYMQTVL
Nuclear receptor subfamily 1 group I member 3 (Homo sapiens), sequence (Q14994 whole entry, looked up): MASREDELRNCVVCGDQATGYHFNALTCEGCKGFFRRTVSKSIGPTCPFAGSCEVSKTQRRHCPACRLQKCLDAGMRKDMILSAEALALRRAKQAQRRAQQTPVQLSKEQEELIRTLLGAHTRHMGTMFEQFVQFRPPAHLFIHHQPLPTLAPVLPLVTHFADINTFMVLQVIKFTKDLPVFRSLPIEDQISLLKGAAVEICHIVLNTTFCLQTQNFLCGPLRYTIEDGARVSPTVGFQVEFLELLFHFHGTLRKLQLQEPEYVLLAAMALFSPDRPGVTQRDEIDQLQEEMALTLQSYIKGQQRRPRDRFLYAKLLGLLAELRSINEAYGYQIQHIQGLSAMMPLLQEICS
Luciferin 4-monooxygenase (Photinus pyralis), sequence (P08659 whole entry, looked up): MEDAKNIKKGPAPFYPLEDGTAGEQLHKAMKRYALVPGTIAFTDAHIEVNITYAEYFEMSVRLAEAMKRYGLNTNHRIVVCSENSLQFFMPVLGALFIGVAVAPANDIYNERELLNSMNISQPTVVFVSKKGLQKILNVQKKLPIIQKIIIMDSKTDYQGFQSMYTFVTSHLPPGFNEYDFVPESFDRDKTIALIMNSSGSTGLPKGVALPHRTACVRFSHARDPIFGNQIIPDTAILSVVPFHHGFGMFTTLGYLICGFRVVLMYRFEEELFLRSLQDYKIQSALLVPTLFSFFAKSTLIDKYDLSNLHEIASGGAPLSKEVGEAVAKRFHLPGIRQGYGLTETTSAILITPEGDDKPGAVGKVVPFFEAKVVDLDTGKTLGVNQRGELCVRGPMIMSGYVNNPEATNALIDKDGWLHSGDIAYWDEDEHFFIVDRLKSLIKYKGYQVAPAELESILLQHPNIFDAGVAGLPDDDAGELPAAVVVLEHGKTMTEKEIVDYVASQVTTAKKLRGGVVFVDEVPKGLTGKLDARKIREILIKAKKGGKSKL

Consider `Sc1nc2ccccc2s1`, for which the Potency result in [1], in assay [2], in [3], in assay [4], in assay [5] and in assay [6] was “inactive” each time. Besides, the Potency entry in [7], in assay [8], in [9], in [10], in [11] and in [13] was “inactive” in each case. Also, the Potency entry in [14] and in assay [15] was “inactive” throughout. Further, the activity change, positive = activation in assay [12] (at 92.4 µM (top of the series)) was 0.0626%.

As to `Nc1nc(-c2ccccc2)cs1`, the Potency in assay [16] was 31.6 µM (active). Further, the Potency result in assay [1], in assay [2], in assay [17], in assay [6], in [7] and in assay [18] was “inactive” each time. Moreover, the Potency entry in [8], in assay [9], in assay [10], in assay [11], in assay [13] and in [14] was “inactive” throughout. Further, the Potency entry in assay [15] and in assay [19] was “inactive” throughout. Moreover, the activity change, positive = activation in [12] (at 92.4 µM (top of the series)) is 41.7% (active).

Regarding `O=c1[nH]c2ccccc2n1CCCN1CCN(C(c2ccccc2)c2ccccc2)CC1`, the Potency result in assay [16], in assay [4], in assay [7] and in assay [15] was “inactive” in each case. Further, the Potency in [17] is 23.7 µM (active); in assay [13] it was 23.9 µM (active); in assay [14], 12 µM (active); in assay [19] it was 23.9 µM (active).

As to `Cc1ccc(C)cc1`, the Potency entry in assay [16], in [1], in assay [2], in assay [17], in assay [5] and in assay [6] was “inactive” in each case. Further, the Potency entry in assay [18], in assay [8], in assay [9], in assay [11], in assay [13] and in assay [14] was “inactive” throughout. Moreover, the Potency entry in assay [15] and in [19] was “inactive” each time. In [12] (at 92.4 µM (top of the series)), the activity change, positive = activation was 0.373%.

Turning to `Cc1cc(C(C#N)c2ccc(Cl)cc2)c(Cl)cc1NC(=O)c1cc(I)cc(I)c1O` (centres undefined), the Potency result in assay [16], in [1], in [2], in assay [17], in assay [6] and in [18] was “inactive” throughout. Also, the Potency result in assay [8], in assay [13], in [14] and in assay [19] was “inactive” in each case. For the same molecule, the Potency in assay [11] is 26.6 µM (active). Also, in [12] (at 42.5 µM (top of the series)), the activity change, positive = activation was -52.3%.

On to `c1ccc(C(O[C@@H]2CCCN(CCc3ccc4c(c3)OCO4)C2)c2ccccc2)cc1`, for which the Potency entry in assay [16], in assay [1], in assay [2], in [18], in assay [8] and in assay [9] was “inactive” in each case. Also, the Potency entry in assay [13], in [15] and in assay [19] was “inactive” throughout.

In the case of `CCCc1ccc(OCC(=O)N2CCN(C(=O)COc3ccc(CCC)cc3OC)CC2)c(OC)c1`, the Potency result in [16], in assay [1], in [3], in assay [4], in assay [6] and in assay [7] was “inactive” throughout. The Potency entry in [8], in assay [10], in assay [15] and in assay [19] was “inactive” throughout. For the same molecule, the Potency in [5] was 16.8 µM (active); in [14] it was 8.49 µM (active). Also, the activity change, positive = activation in [12] (at 42.5 µM (top of the series)) was -21.5%.

For `CC(=O)[C@H]1CC[C@H]2[C@@H]3CCC4=CC(=O)CC[C@]4(C)[C@H]3CC[C@]12C`, the Potency entry in [16], in [2], in assay [6], in [7], in [18] and in [15] was “inactive” in each case. Also, in assay [19], the Potency result is “inactive”. For the same molecule, the Potency was 27.1 µM (active) and 13.7 µM (active) in assay [5]; 13.6 µM (active) and 15.4 µM (active) in [11]; 13.7 µM (active) and 17.4 µM (active) in [14]. Moreover, the activity change, positive = activation in assay [12] (at 92.4 µM (top of the series)) is -73.5% and -66.4%.

As for `O=C(/C=C/c1ccc(O)c(O)c1)O[C@@H](C(=O)O)[C@@H](OC(=O)/C=C/c1ccc(O)c(O)c1)C(=O)O`, the Potency result in assay [1], in assay [3], in assay [17], in [18], in [9] and in assay [10] was “inactive” throughout. Also, the Potency result in [13], in [14], in assay [15] and in [19] was “inactive” each time.
